# DT40 TDP1 no CPT: qHTS for Inhibitors of human tyrosyl-DNA phosphodiesterase 1 (TDP1): qHTS in cells in absence of CPT; 420,000 compounds, 15% hits; AID 686978, 2013; DT40 Tdp1-/- hTDP1 cells, no CPT, ATP luminescence, 48 h; Potency, µM (doses to about 46.2 µM), for inactives: at the top dose activity change, negative = growth inhibition, usual class: inhibitors; note: potency is the fitted concentration of half-maximal effect; nearly all actives have a fitted effect of over 55% in size
#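 Chicken DT40 Tdp1-/- cells complemented with human TDP1, screened without camptothecin (DMSO vehicle only), 400 cells/well. Compounds pin-transferred, cells incubated at 37 °C for at least 48 hr. Growth read as ATP-dependent luminescence (CellTiter-Glo, 30 min at RT).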
# CtBP-E1A blk: qHTS Assay for Inhibitors of the CtBP/E1A Interaction | AlphaScreen GST-E1A/His-CtBP binding, 1536-well; stronger effect = lower value | CtBP / adenovirus E1A interaction (AlphaScreen) | AID 651724, 2012 | activity change, % (test concentration not listed) | 340,000 compounds, 0.49% hits; in the data active = activity change below about -65%; inconclusive = mostly about -30% to -63%
#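 Steps: dispense buffer (Tris pH 8.0, NaCl 300 mM, TCEP 1 mM, BSA, Tween 20); add 5X protein mix (GST-E1A, His-CtBP, 125 nM each); pin 23 nL compound; 2 h at 37 °C, dark; add 5X beads (50 ug/mL); 1 h; read.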
# DT40 TDP1 CPT: qHTS for Inhibitors of human tyrosyl-DNA phosphodiesterase 1 (TDP1): qHTS in cells in presence of CPT. chicken DT40 Tdp1-/-;hTDP1 cells + 20 nM CPT, ATP luminescence, 48 h. AID 686979, 2013. 420,000 compounds, 12% hits. Potency, µM (top dose mostly 46.2 µM), without a hit: top-dose activity change, negative = growth inhibition, actives largely listed as inhibitors; note: potency is the fitted concentration of half-maximal effect; nearly all actives have a fitted effect of over 55% in size
#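 Chicken DT40 Tdp1-/- cells complemented with human TDP1, 400 cells/well, exposed to compounds plus 20 nM camptothecin for at least 48 h at 37 C; viability read as ATP content by CellTiter-Glo luminescence.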
# TDP1 block: qHTS Assay for Inhibitors of Tyrosyl-DNA Phosphodiesterase (TDP1); recombinant TDP1, AlphaScreen DNA substrate cleavage; Potency, µM (top dose mostly 130 µM), without a hit: at the top dose activity change, negative = inhibition, hits mostly inhibitors; 350,000 compounds, 0.28% hits; note: potency is the fitted concentration of half-maximal effect; nearly all actives have a fitted effect of over 40% in size
#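 Signal: AlphaScreen proximity between streptavidin donor and anti-FITC acceptor beads on intact substrate. Reaction: Tdp1 1 nM, substrate 15 nM final, 5 min RT after 15 min compound preincubation.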
# IL1B secr inh: qHTS for Inhibitors of Inflammasome Signaling: IL-1-beta AlphaLISA Primary Screen. THP-1 LPS/ATP IL-1B secretion, AlphaLISA, 16 h; stronger effect = lower value. activity change, % at 57.5 µM. 360,000 compounds, 4.7% hits; in the data active = activity change below about -50%; inconclusive = mostly about -30% to -49%
#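 THP-1 cells pretreated 1 hr with compounds (up to 57.5 uM final), then stimulated with LPS (250 ng/mL final) plus ATP (1.25 mM final); secreted IL-1B measured by AlphaLISA after 16 hr, decreased signal indicating inhibition.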
# Six1-Eya2 inh: qHTS Assay for Inhibitors of the Six1/Eya2 Interaction | Homeobox protein SIX1 (Homo sapiens) + Protein phosphatase EYA2 (Homo sapiens), … | AlphaScreen GST-Six1/His-Eya2 binding, biochemical; stronger effect = lower value | activity change, % (no concentration beside the values) | 360,000 compounds, 0.56% hits | AID 651725, 2012; in the data active = activity change below about -65%; inconclusive = mostly about -30% to -63%
# Target sequence (O00167 whole entry, looked up): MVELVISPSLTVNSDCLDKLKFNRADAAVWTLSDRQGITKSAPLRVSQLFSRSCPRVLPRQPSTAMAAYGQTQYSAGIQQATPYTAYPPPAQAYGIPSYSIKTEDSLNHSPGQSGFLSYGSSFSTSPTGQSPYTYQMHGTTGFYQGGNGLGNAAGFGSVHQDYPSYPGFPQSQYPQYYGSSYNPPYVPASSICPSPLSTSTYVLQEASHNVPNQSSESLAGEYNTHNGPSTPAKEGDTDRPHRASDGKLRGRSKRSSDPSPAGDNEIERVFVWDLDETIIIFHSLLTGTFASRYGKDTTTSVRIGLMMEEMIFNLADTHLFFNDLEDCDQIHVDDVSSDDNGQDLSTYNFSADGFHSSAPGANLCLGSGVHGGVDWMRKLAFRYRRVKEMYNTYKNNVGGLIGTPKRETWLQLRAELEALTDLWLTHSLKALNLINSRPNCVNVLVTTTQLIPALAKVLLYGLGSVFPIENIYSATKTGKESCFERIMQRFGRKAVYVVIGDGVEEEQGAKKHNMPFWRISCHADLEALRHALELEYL
# Target sequence (Q15475 whole entry, looked up): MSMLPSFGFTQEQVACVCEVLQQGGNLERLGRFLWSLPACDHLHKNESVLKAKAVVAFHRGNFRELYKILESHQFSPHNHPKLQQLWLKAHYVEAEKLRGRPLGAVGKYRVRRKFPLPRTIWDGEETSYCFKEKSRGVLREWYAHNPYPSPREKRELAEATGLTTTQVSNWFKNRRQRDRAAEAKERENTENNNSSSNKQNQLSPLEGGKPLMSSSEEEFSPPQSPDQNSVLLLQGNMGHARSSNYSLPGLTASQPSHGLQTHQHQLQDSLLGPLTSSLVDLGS
#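 Compounds are tested against tagged Six1 and Eya2 proteins bridged by glutathione donor and nickel acceptor beads; after a one-hour incubation at 37 °C without light, AlphaScreen emission is recorded.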
# * marks the source's active call; other numbers are inactive results; ? = inconclusive; nt = no result shown; ! = not confirmed by another sample; [ ] = another dose, or the depositor's remark. Sampled rows, rich in hits. Any-hit rate of the full collection: about 18%. Unless noted, calls come from the whole dose curve; as a rule, active = well fitted curve in the direction sought with a large enough effect; inconclusive = small, poorly fitted or top-dose-only effect, or another doubt; inactive = no such curve, though single readings can be large; an effect the other way counts as inactive or inconclusive. % is set by controls: 0 for no effect and ±100 for the full control effect.
SMILES,DT40 TDP1 no CPT,CtBP-E1A blk,DT40 TDP1 CPT,TDP1 block,IL1B secr inh,Six1-Eya2 inh
O=C(N/N=C/c1cccc(O)c1)c1ccc2c(c1)OCCO2,3.7%,nt,1.3%,2.1%,-11.9,1.8
CN(Cc1ccco1)c1cc(-c2ccccc2Cl)ncn1,1.6%,nt,8.0%,9.7%[56.1 µM],nt,nt
COc1ccc(N2CCN(c3cc(C(=O)Nc4cc(OC)c(OC)c(OC)c4)ncn3)CC2)cc1OC,18.4µM*,-15.9,14.6µM*,nt,34.0,-27.0
CCOC(=O)N(C)c1c(CC)nc2c(OCCC3CCCCC3)cccn12,16.4µM*,-26.1,?,nt,-76.5*,-0.9
Cc1ccc(-c2nc3ccc(Cl)cn3c2Cc2cccc(F)c2)cc1,?,1.3,20.6µM*,nt,-14.1,-3.3
CC1(C)Nc2cccc3cccc(c23)N1,16.4µM*,-3.0,?,nt,6.7,-4.8
Nc1ccccc1SC/C=C/CSc1ccccc1N,0.4%,7.2,5.3%,nt,?,-11.9
O=C(Cn1ncc2c3ccccc3n(Cc3ccc(Cl)cc3)c2c1=O)N1CCCCCC1,10.3µM*,nt,13µM*,2.5%,nt,nt
CCCCNC(=S)Nc1ccc(Cl)cc1,23.1µM*,1.1,?,-0.6%,-9.0,-0.4
CC(C)(C)[C@@H]1C=C(C(=O)Nc2ccccc2)O[C@H](OCc2ccc(CO)cc2)C1,20.6µM*,1.2,23.1µM*,3.8%,?,2.2
CCOC(=O)c1cccc(NC(=O)c2ccc3snnc3c2)c1,18.4µM*,nt,?,0.0%,nt,nt
Nc1c(C(=O)NCc2ccccc2)sc2nc(N3CCOCC3)c3c(c12)CCCC3,20.6µM*,-0.4,?,6.9%,62.3,2.2
COc1ccc(NC(=O)CC2C(=O)N(c3ccc(F)cc3)C(=O)N2CCc2sccc2C)cc1 (stereo not drawn),?,nt,?,6.4%,nt,nt
CCOc1ncccc1C(=O)N1CCN(S(=O)(=O)c2ccc3ccccc3c2)CC1,?,nt,23.1µM*,0.6%,-2.7,0.6
Cc1ccc(-n2cccc2C(=S)N=P(N(C)C)(N(C)C)N(C)C)cc1,1.64µM*,5.2,2.06µM*,5.1%,-59.2*,-11.4
Cc1ccc(OCC(=O)NNC(=O)C(C)Sc2ncnc3sc(C)c(C)c23)cc1 (stereo not drawn),-18.8%,-8.4,1.1%,0.0%,0.0,-14.4
Cc1ccc(S(=O)(=O)Nc2ccc3c(c2)C(=O)N([C@@H](C)CO)C[C@@H](C)[C@@H](CN(C)C(=O)NC2CCCCC2)OCCCC[C@H](C)O3)cc1,-16.5%,-18.4,0.3%,nt,-16.1,15.2
CCc1ccc(NC(=O)CSc2nnc(CC)c(CC)n2)cc1,?,18.4,?,5.3%,-1.4,13.1
O=C1c2oc3ccccc3c(=O)c2C(c2cccc(Br)c2)N1c1ccccn1 (stereo not drawn),16.4µM*,nt,?,2.8%,nt,nt
CCCCNC(=O)CCCn1c(=O)[nH]c2ccc(Br)cc2c1=O,-30.0%,-5.5,-11.1%,4.5%,-21.7,6.8
Cc1ncc([N+](=O)[O-])n1Cc1ccc(Br)cc1,-16.8%,nt,0.4%,1.2%,19.3,1.5
CCOC(=O)c1cccc(NC(=O)CSc2nc3cccnc3n2C)c1,16.4µM*,-16.0,20.6µM*,7.2%,-53.0*,-16.9
O=C(Nc1cccc(Cl)c1)c1ccc(F)c(S(=O)(=O)N2CCN(c3ccccn3)CC2)c1,18.4µM*,-2.5,23.1µM*,2.6%,-3.8,-10.6

# Bioassay records as filed in PubChem.
